For 28 compounds, Potency results are on record in PubChem BioAssay (NCATS).

Records with an inconclusive call do not appear. Activity calls are given as the source filed them. The call rests on the fitted dose curve; in most records, active means well fitted inhibition curve with a large enough effect; inconclusive means small, poorly fitted or top-dose-only effect; inactive means flat fitted curve, though single readings scatter.

Experiment in all cases: qHTS profiling for inhibitors of Plasmodium falciparum proliferation (AID 504749); further: nearly all actives have a fitted effect of over 60% in size
Conditions in all cases: P. falciparum in erythrocytes, SYBR Green DNA, 72 h; series mostly up to 28.7 µM
For orientation: Quantitative high-throughput screening tests each substance at several concentrations.

One assay deals with N140. The procedure, abridged:
(§1)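 Each compound contacts P. falciparum-infected red blood cells for 72 h at 37 C; lysis buffer (Tris, EDTA, saponin, Triton X, SYBR Green I) is added and fluorescence measured next morning; values normalized to controls.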

For the next assay, the system named is P93_24. The procedure, abridged: as §1
In the next assay the test system is P94_40. The procedure, abridged: as §1
The test system of another assay is PAD. The procedure, abridged: as §1
Another assay has as its system PC15. The procedure, abridged:
as §1

A further assay deals with PC26. The procedure, abridged:
as §1

Another assay relates to PC49. In outline:
as §1

A further assay concerns SC27B. The procedure, abridged:
as §1

The subject of the next assay is TAB109. In outline: as §1
Another assay deals with TAB113. The procedure, abridged: as §1
Potency means the concentration at half of the fitted maximal effect.

For the compound `Oc1ccc(C2CNCCc3c2cc(O)c(O)c3Cl)cc1` (stereo not given), the Potency result in the assay with N140, in the assay with P93_24, in the assay on P94_40, in the assay on PAD, in the assay on PC15 and in the assay on PC26 was “inactive” in each case. Also, the Potency result in the assay on PC49, in the assay with SC27B, with TAB109 and in the assay with TAB113 was “inactive” in each case.

As to `O=c1[nH]cnc2[nH]ncc12`, the Potency entry with N140, in the assay on P93_24, in the assay with P94_40, with PAD, with PC15 and in the assay on PC26 was “inactive” in each case. Besides, the Potency entry in the assay with PC49, in the assay on SC27B, with TAB109 and in the assay with TAB113 was “inactive” in each case.

For `Cc1[nH]c(=O)c(C#N)cc1-c1ccc2nccn2c1`, the Potency entry in the assay with N140, in the assay on P93_24, with P94_40, with PAD, in the assay on PC15 and in the assay with PC26 was “inactive” each time. For the same compound, the Potency result with PC49, in the assay on SC27B, with TAB109 and in the assay with TAB113 was “inactive” in each case.

For the compound `CCc1ccc(CCOc2ccc(CC3SC(=O)NC3=O)cc2)nc1` (stereo not given), the Potency result with N140, with P93_24, with P94_40, in the assay on PAD, in the assay with PC15 and in the assay on PC26 was “inactive” throughout. Moreover, the Potency result in the assay with PC49, in the assay on SC27B, in the assay on TAB109 and with TAB113 was “inactive” throughout.

Take `N[C@@H]1CONC1=O`: the Potency entry in the assay with N140, in the assay with P93_24, in the assay with P94_40, in the assay with PAD, with PC15 and with PC26 was “inactive” in each case. The Potency entry in the assay on PC49, in the assay on SC27B and in the assay on TAB113 was “inactive” each time.

`C#Cc1cccc(Nc2ncnc3cc(OCCOC)c(OCCOC)cc23)c1`: the Potency in the assay on P94_40 was 12.6 µM (active); in the assay with PAD, 11.2 µM (active). Also, the Potency result with PC49 is “inactive”.

`CC(C)C[C@H](NC(=O)[C@@H](O)[C@H](N)Cc1ccccc1)C(=O)O`: the Potency was 7.94 µM (active) in the assay with N140; 5.01 µM (active) with P93_24; 7.08 µM (active) in the assay on P94_40; 10 µM (active) in the assay with PAD; 9.53 µM (active) in the assay on PC26; 7.94 µM (active) with SC27B. Also, the Potency is 6.31 µM (active) with TAB109 and 7.08 µM (active) with TAB113.

As for `CC(=O)Oc1ccccc1C(=O)O`, the Potency result with N140, in the assay with P93_24, in the assay with P94_40, with PAD, in the assay with PC15 and in the assay on PC49 was “inactive” in each case. The Potency result with SC27B, in the assay with TAB109 and in the assay with TAB113 was “inactive” in each case.

`CCOC(=O)C1=C[C@]2(CC)CCCN3CCc4c(n1c1ccccc41)[C@@H]32`: the Potency was 12.6 µM (active) in the assay on N140; 12.6 µM (active) with P93_24; 15.1 µM (active) in the assay with PC26; 12.6 µM (active) in the assay with SC27B; 10 µM (active) in the assay on TAB109.

As to `Cn1cnc([N+](=O)[O-])c1Sc1ncnc2nc[nH]c12`, the Potency entry in the assay with PAD, in the assay on PC49, in the assay with SC27B, in the assay on TAB109 and in the assay with TAB113 was “inactive” throughout.

As to `CC(c1cc2ccccc2s1)N(O)C(N)=O` (stereo not given), the Potency result in the assay with N140, with P93_24, in the assay on P94_40, with PAD, with PC15 and with PC49 was “inactive” each time. Further, the Potency result in the assay with SC27B, with TAB109 and in the assay on TAB113 was “inactive” each time.

As for `Nc1nc2ccc(OC(F)(F)F)cc2s1`, the Potency result with N140, in the assay on P93_24, in the assay with PAD, in the assay with PC15, with PC26 and in the assay with PC49 was “inactive” throughout. Also, the Potency result with TAB109 and in the assay with TAB113 was “inactive” each time.

As to `Cc1oncc1C(=O)Nc1ccc(C(F)(F)F)cc1`, the Potency entry with N140, with P94_40, with PAD, in the assay on PC15, in the assay on PC26 and with PC49 was “inactive” throughout. Besides, the Potency result in the assay with SC27B, with TAB109 and with TAB113 was “inactive” in each case.

Take `CC(C)NCC(O)COc1ccc(COCCOC(C)C)cc1` (stereo not given): the Potency entry in the assay with N140, with P93_24, in the assay on P94_40, in the assay on PAD, with PC15 and with PC26 was “inactive” throughout. Moreover, the Potency result in the assay on PC49, in the assay with SC27B and in the assay with TAB113 was “inactive” in each case.

As for `NCCc1ccc(O)c(O)c1`, the Potency result with P93_24, in the assay on P94_40, with PAD, in the assay on PC15, in the assay with PC26 and in the assay on PC49 was “inactive” each time. Besides, the Potency entry in the assay on SC27B, in the assay with TAB109 and with TAB113 was “inactive” in each case.

Consider `CN1CCN(CCCN2c3ccccc3Sc3ccc(C(F)(F)F)cc32)CC1`, for which the Potency in the assay on N140 is 8.91 µM (active); in the assay on P93_24, 2.24 µM (active); in the assay on P94_40, 12.6 µM (active); in the assay with PAD it was 12.6 µM (active); in the assay with PC15, 10 µM (active); in the assay with PC26 it was 13.5 µM (active). Besides, the Potency with TAB109 is 11.2 µM (active). Besides, the Potency result in the assay on TAB113 was “inactive”.

As to `CCCc1nc2c(C)cc(-c3nc4ccccc4n3C)cc2n1Cc1ccc(-c2ccccc2C(=O)O)cc1`, the Potency was 1.41 µM (active) in the assay with N140; 1.78 µM (active) in the assay on P94_40; 1 µM (active) in the assay with PAD; 2.51 µM (active) in the assay on PC15; 2.51 µM (active) with PC49; 1.58 µM (active) with SC27B. Also, the Potency in the assay with TAB113 is 2.24 µM (active).

Turning to `NNCCc1ccccc1`, the Potency result in the assay on N140, with P93_24, in the assay on PAD, in the assay on PC15, in the assay on PC26 and in the assay with PC49 was “inactive” throughout. The Potency result in the assay with SC27B, with TAB109 and in the assay with TAB113 was “inactive” in each case.

On to `COc1ccc2nc(S(=O)Cc3ncc(C)c(OC)c3C)[nH]c2c1` (stereo not given), for which the Potency result in the assay on N140, in the assay with P93_24, in the assay on P94_40, in the assay on PC15, in the assay on PC49 and with SC27B was “inactive” each time. For the same compound, the Potency entry with TAB109 and with TAB113 was “inactive” in each case.

On to `Clc1ccc(Nc2nnc(Cc3ccncc3)c3ccccc23)cc1`, for which the Potency entry in the assay with PC15, in the assay with PC26, with PC49, in the assay with SC27B, with TAB109 and in the assay with TAB113 was “inactive” in each case.

Regarding `O=C1CCc2cc(OCCCCc3nnnn3C3CCCCC3)ccc2N1`, in the assay on TAB109, the Potency entry was “inactive”.

Take `NC(N)=NC(=O)c1nc(Cl)c(N)nc1N`: the Potency is 8.91 µM (active) in the assay on N140; 7.08 µM (active) with P93_24; 12.6 µM (active) with P94_40; 8.91 µM (active) with PAD; 7.08 µM (active) in the assay with PC15; 10 µM (active) with TAB109.

`CCOC(=O)N1CCC(=C2c3ccc(Cl)cc3CCc3cccnc32)CC1`: the Potency is 3.98 µM (active) with N140; 11.2 µM (active) in the assay with P94_40; 3.16 µM (active) in the assay on PAD; 11.2 µM (active) with PC15; 12 µM (active) in the assay with PC26; 4.47 µM (active) in the assay on PC49. For the same compound, in the assay on SC27B, the Potency is 6.31 µM (active). The Potency result in the assay with TAB109 was “inactive”.

For `Cc1c(C)c2c(c(C)c1O)CCC(C)(COc1ccc(CC3SC(=O)NC3=O)cc1)O2` (stereo not given), the Potency is 10 µM (active) in the assay on P94_40, 10 µM (active) in the assay on SC27B and 11.2 µM (active) in the assay with TAB113. Also, the Potency result with PC15, with PC49 and in the assay on TAB109 was “inactive” each time.

Regarding `CNC[C@H](O)c1cccc(O)c1`, the Potency result in the assay with N140, in the assay with P93_24, in the assay on P94_40, in the assay on PC15, with PC26 and in the assay with PC49 was “inactive” each time. Moreover, the Potency entry in the assay on SC27B, in the assay on TAB109 and in the assay on TAB113 was “inactive” each time.

Take `Cc1ccccc1C(OCCN(C)C)c1ccccc1` (stereo not given): in the assay on N140, the Potency was 12.6 µM (active). In addition, the Potency entry in the assay on PAD and with PC49 was “inactive” throughout.

Regarding `C1COC(NC(C2CC2)C2CC2)=N1`, in the assay with PAD, the Potency was 11.2 µM (active). The Potency result with PC15, in the assay on PC49, in the assay on SC27B and with TAB113 was “inactive” each time.

As for `CCOC(=O)C1=C[C@@]2(CC)CCCN3CCc4c(n1c1ccccc41)[C@H]32`, in the assay with PC26, the Potency is 15.1 µM (active).
